Only some compounds are listed: those with a hit (about 1.7% of all), similar ones and a draw of the others.
GLP-1R agonist – GLP-1 receptor (human) agonism | HEK293 GLP-1R CRE-luciferase, luminescence, 4-6 h; cells express a hypersensitive GLP-1R form | AID 624172 | Potency, µM (titrated, usually from 45.6 µM), actives largely listed as activators | 380,000 compounds, 0.007% hits | P43220
Target sequence (P43220 whole entry, looked up): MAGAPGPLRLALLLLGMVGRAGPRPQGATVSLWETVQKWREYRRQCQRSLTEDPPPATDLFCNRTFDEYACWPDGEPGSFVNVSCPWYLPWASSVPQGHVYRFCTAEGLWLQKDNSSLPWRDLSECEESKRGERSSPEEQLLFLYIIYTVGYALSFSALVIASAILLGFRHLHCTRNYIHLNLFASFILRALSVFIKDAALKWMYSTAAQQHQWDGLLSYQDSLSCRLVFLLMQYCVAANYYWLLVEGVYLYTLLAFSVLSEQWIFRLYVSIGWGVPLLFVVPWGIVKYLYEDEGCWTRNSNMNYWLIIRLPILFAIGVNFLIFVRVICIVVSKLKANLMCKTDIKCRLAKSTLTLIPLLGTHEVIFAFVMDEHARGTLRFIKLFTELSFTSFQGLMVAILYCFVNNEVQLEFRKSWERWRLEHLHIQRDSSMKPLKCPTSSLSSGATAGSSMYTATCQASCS
GLP1R inv ag – inverse agonists of human GLP-1 receptor; AID 624417; HEK293 GLP-1R CRE-luciferase, luminescence, 24 h; GLP-1R form is constitutively active; Potency, µM (highest dose often 38.3 µM), hits mostly inhibitors; 410,000 compounds, 1.6% hits; P43220; further: nearly all actives have a fitted effect of over 55% in size
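Readout was luciferase luminescence, measured 12 min after detection reagent at room temperature. Beforehand, GLP-1R reporter HEK293 cells had sat 12 h, then received compounds for 24 hr at 37 deg C.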
HEK293 tox – cytotoxic in the GLP-1 receptor inverse agonist counter-screen | Potency, µM (top dose mostly 38.3 µM), hits mostly inhibitors | AID 624418 | HEK293 cAMP-luciferase reporter cells, luminescence, 24 h | 410,000 compounds, 0.13% hits;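 further: loss of luciferase light is scored as toxicity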
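Cells in DMEM/10% Nu serum/1% pen-strep, 1536-well format. Pre-incubated 12 h, dosed with 23 nL compound, incubated a further 24 h. Luciferase detection, 12 min at room temp, luminescence.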
PTHR1 agonist – activates the human parathyroid hormone receptor PTHR1; HEK293 GP2 PTHR1 cells, GloSensor cAMP luminescence, 1 h; AID 743266; Potency, µM (highest dose often 115 µM), hits mostly activators; Q03431; 410,000 compounds, 0.075% hits; further: nearly all actives have a fitted effect of over 55% in size
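HEK-293-derived GP2 cells expressing PTHR1 and a GloSensor cAMP reporter, 3,000/well, plated overnight, given luciferin plus IBMX (each 0.5 mM as added) for 1 h at 37 °C, then compound for 1 h at 37 °C. Luminescence was read after 15 min at room temperature.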
A number is an active result; i = inactive; ? = inconclusive; nt = not tested or not shown. The call rests on the fitted dose curve; in most records, active means well fitted curve in the direction sought with a large enough effect; inconclusive means small, poorly fitted or top-dose-only effect, or another doubt; inactive means no such curve, though single readings can be large; an effect the other way counts as inactive or inconclusive.

SMILES	GLP-1R agonist	GLP1R inv ag	HEK293 tox	PTHR1 agonist
CN(C)c1ccc(CNC(=O)Cn2c(=O)oc3cc(S(=O)(=O)N4CCCCCC4)ccc32)cc1	nt	?	i	i
C/C(CC(=O)Nc1ccc(Cl)c(C(F)(F)F)c1)=N\NC(N)=S	i	10µM	?	i
COC(=O)C1=C(c2cc3ccccc3s2)C[C@@H]2CC[C@H]1N2C(=O)NCc1ccc(C(F)(F)F)cc1	i	3.98µM	i	i
COc1ccc(C(CC(=O)Nc2ccccn2)N2Cc3ccccc3C2=O)cc1 (stereo unspecified)	i	i	i	i
COc1ccc(CNCCc2c(C)[nH]c3ccc(OC(F)(F)F)cc23)c(OC)c1	i	2µM	?	i
CCCCNC(C)(C)[P+](=O)O	i	nt	nt	nt
Cc1ccc(/C=C/C(=O)c2ccc(O)cc2)cc1	i	?	?	i
CCOC(=O)C1=C(CN2CCN(c3ccc(C)cc3C)CC2)NC(=O)NC1c1ccc(OC)cc1 (stereo unspecified)	nt	?	i	i
COc1cccc2c1C(=O)c1c(O)c3c(c(O)c1C2=O)CC(O)(C(C)=NO)CC3OC1CC(N)C(O)C(C)O1 (stereo unspecified)	i	10µM	11.2µM	i
CSc1ccccc1C(=O)C1CCCN(Cc2ccccn2)C1 (stereo unspecified)	i	i	i	i
CN(C)CCCNC(=S)Nc1ccc(-c2ccccc2)cc1	i	11.2µM	?	i
CC(C)COP(=O)(OCC(C)C)C(Nc1ccccc1)c1ccccc1 (stereo unspecified)	i	11.2µM	?	i
O=c1c2ccccc2nc(/C=C/c2ccccc2)n1-c1ccc(O)cc1	i	5.62µM	i	i
O=c1[nH]c(=O)n(C2CCCCC2)c(O)c1C1=Nc2ccccc2SC(c2ccc(Cl)cc2)C1 (stereo unspecified)	nt	?	i	i
COC(=O)C1=C(c2cc3ccccc3s2)C[C@@H]2CC[C@H]1N2C(=O)N1CCC(C)CC1	i	10µM	i	i
COc1ccccc1Cc1c(-c2ccc(F)cc2)nc2cc(C)c(Br)c(C)n12	i	?	i	i
CC(C)(C)NS(=O)(=O)c1ccc(OCC(=O)N2CCN(Cc3ccccc3)CC2)cc1	i	i	i	i
COC(=O)C1=C(c2ccc(OC(F)(F)F)cc2)C[C@@H]2CC[C@H]1N2C(=O)NCC1CC1	i	10µM	i	i
Oc1cc[c]([Hg][Cl])cc1	i	nt	nt	nt
Cn1c(=O)[nH]c(=O)c2c1nc([N+](=O)[O-])n2Cc1ccccc1	i	?	10µM	i
O=C(Nc1ccccc1Cl)c1ccccc1Oc1ccc(C(F)(F)F)cc1[N+](=O)[O-]	i	7.08µM	?	i
Cc1oc2c(c1C(=O)NCc1cccnc1)C(=O)c1ccccc1C2=O	i	3.16µM	?	i
Cc1cc(C)c(C(=O)/C=C/c2ccc(C(C)C)cc2)c(=O)[nH]1	i	1.41µM	?	i
Cc1ccc(C(=O)Nc2cccc3[nH]c(C(F)(F)F)nc23)cc1	i	8.91µM	?	i
Cc1ccc(C(=O)N/N=C/c2ccc(-c3cccc(Cl)c3)o2)cn1	i	7.94µM	?	i
SMILES	GLP-1R agonist	GLP1R inv ag	HEK293 tox	PTHR1 agonist
COC(=O)C1=C(c2ccc(OCc3ccccc3)cc2)C[C@@H]2CC[C@H]1N2C(=O)NCc1ccccc1OC	i	12.6µM	i	i
O=c1c2ccccc2nc(/C=C/c2cccnc2)n1Cc1ccccc1	i	5.01µM	i	i
Cc1ccc(-n2c(/C=C/c3ccc(Br)s3)nc3ccccc3c2=O)cc1C	nt	11.2µM	i	i
COC(=O)C1=C(c2cc3ccccc3s2)C[C@@H]2CC[C@H]1N2C(=O)NCC1CC1	i	?	i	i
CCCCCN1C(C(=O)c2ccccc2)=C(NC(=O)c2ccc(OC)c(OC)c2)c2ccccc2S1(=O)=O	nt	10µM	i	i
CCc1ccc(/C=C2\SC(=S)N(CCCC(=O)N(CCO)c3ccccc3)C2=O)cc1	i	10µM	?	i
CCOc1ccc(S(=O)(=O)NCCc2sc3nc(-c4ccc(C)cc4)nn3c2C)cc1	nt	i	i	i
CCON=C(CC)C1=C(O)CC(c2c(C)cc(C)cc2C)CC1=O (stereo unspecified)	i	nt	nt	nt
Cc1ccc(-n2c(/C=C/c3cc(Br)cs3)nc3ccccc3c2=O)cc1C	nt	?	i	i
COC(=O)NC(NC(=S)Nc1ccc([N+](=O)[O-])cc1)C(Cl)(Cl)Cl (stereo unspecified)	i	11.2µM	?	i
COc1cccc(NP(=O)(Oc2ccccc2Cl)Oc2ccccc2Cl)c1	i	?	?	i
O=C1Nc2ccccc2/C1=C/c1nc2ccccc2c(=O)n1-c1ccc(O)cc1	i	10µM	?	i
CN1CC(C(=O)c2ccc(F)cc2)C(c2ccc(F)cc2)C1 (stereo unspecified)	i	?	i	i
CCCCCn1c(=O)c(C(=O)NCc2ccncc2)c(O)c2ccccc21	i	i	i	i
CN1CC(C(=O)c2ccc(Cl)cc2)C(c2ccc(Cl)cc2Cl)C1 (stereo unspecified)	i	8.91µM	i	i
CC(C)CCNC(=O)c1c(N)n(CC2CCCO2)c2nc3ccccc3nc12 (stereo unspecified)	i	?	i	i
COc1ccc2oc(=O)c(C(=O)NCCc3c(C)[nH]c4ccc(F)cc34)cc2c1	i	i	i	i
Cc1c(Cl)ccc2sc(N3CCN(C(=O)CCS(=O)(=O)c4ccc(F)cc4)CC3)nc12	nt	?	i	i
COP(C)(=O)c1c(C)nn(-c2ccccc2)c1C (stereo unspecified)	i	i	i	?
COc1ccc(C2CN(C)CC2C(=O)c2ccc(C)cc2)cc1Cl (stereo unspecified)	i	10µM	i	i
Oc1ccc(C[C@H]2CNC(=S)N2CC2CCCN2C[C@H](Cc2ccccc2)N2C[C@H](Cc3ccc(O)cc3)N(CC3CCCCCC3)C2=S)cc1 (stereo partly specified)	i	?	i	i
CC(=O)OC1CCC2(C)C(CCC3C2CC(=O)C2(C)C3CC(N3CC3)C2C(C)=O)C1 (stereo unspecified)	i	?	i	50.1µM
O=C(Nc1ccccn1)NC12CC3CC(CC(C3)C1)C2	i	1.41µM	i	i
Cc1ccc(C2c3c(-c4cc(C)ccc4O)n[nH]c3C(=O)N2Cc2ccco2)cc1 (stereo unspecified)	nt	?	?	i
COC(=O)C1=C(c2ccc(-c3ccccc3)c(F)c2)C[C@@H]2CC[C@H]1N2C(=O)NCc1cc(C)oc1C(F)(F)F	i	3.55µM	i	i
O=C(NN1C(=O)/C(=C/c2ccc(O)c(O)c2)SC1=S)c1ccccc1	i	?	?	i
O=C(CCCN1C(=O)/C(=C\c2ccccc2)SC1=S)N1CCOCC1	i	?	?	i

Bioassay records (PubChem)
